# Reference: PubChem BioAssay
# Some of the results follow. Calls of active or inactive are those of the source.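 The calls were made as follows: active = mean activation across triplicate tests above the threshold derived from the earlier primary screen (cut at about 5.5% in these data); inactive = the rest.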
# Test system: Nuclear hormone receptor DAF-12 (Haemonchus contortus)
# Experiment: hcDAF-12 luciferase reporter activation, retest – cell-based, luminescence, HEK293, lit1-tk-luc, triplicate, confirmation (AID 743032);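 also: 0% = DMSO only wells and 100% = 3 µM Δ7-dafachronic acid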
# Conditions: HEK293 hcDAF-12 lit1-tk-luc reporter, at 6.8 µM, hits give high values, % of Δ7-dafachronic acid response
row,SMILES,activation
1,O=[N+]([O-])c1ccc2oc(-c3cccc(O)c3)nc2c1,20% (active)
2,NNC(=O)C1CCCn2c1nc1sc3c(c1c2=O)CCCC3 (stereo not given),4.24% (inactive)
3,Clc1cccc(-c2nc3nc4ccccc4nc3n2Cc2ccco2)c1,5.41% (inactive)
4,COc1ccccc1C(=O)NCc1nnc(SC(C)C(=O)Nc2nccs2)n1C (stereo not given),4.95% (inactive)
5,O=C(O)c1[nH]c2ccccc2c1C(c1cccc(O)c1)c1c(C(=O)O)[nH]c2ccccc12,4.41% (inactive)
6,O=C(CN1CCCCC1)NC(=O)Nc1ccccc1F,1.2% (inactive)
7,c1ccc(-c2cc(-c3ccccc3)[nH]n2)cc1,15.7% (active)
8,COc1ccccc1-c1nnc(NC(=O)c2ccc3ncsc3c2)o1,10.3% (active)
9,Cc1cc(O)c(C(=O)/C=C/c2c(F)c(F)c(F)c(F)c2F)c(=O)o1,-1.06% (inactive)
10,COc1ccc(C2CC(c3cccs3)=Nc3ccccc3S2)cc1OC (stereo not given),2.78% (inactive)
11,Cc1cccnc1NC(=O)Cn1c(=O)oc2ccccc21,1.31% (inactive)
12,Cc1ccc(S(=O)(=O)Nc2nc3ccccc3nc2N2CCc3ccccc3C2)cc1,8.94% (active)
13,NC(=O)Nc1ccccc1C(=O)NCCc1ccccc1,4.12% (inactive)
14,Cc1nc2cc(NC(=O)Nc3cccc(F)c3)ccc2n1C,11.2% (active)
15,O=C(COc1cccc(Cl)c1)NCc1ccccc1,0.38% (inactive)
16,COc1ccc(Nc2nc(-c3ccccc3)cs2)cc1,18.8% (active)
17,NC(=O)c1c(NC(=O)c2ccccc2)sc2c1CCCC2,13.6% (active)
18,CCc1ccc(NC(=O)N2CCc3ccccc3C2)cc1,7.24% (active)
19,Nc1ccc2[nH]c(=S)sc2c1,2.92% (inactive)
20,O=C(/C=C/c1cnc2ccccc2n1)NC1CCCCCC1,4.58% (inactive)

row,SMILES,activation
1,Nc1ccccc1/C=N\N=C/c1ccccc1N,12.4% (active)
2,CCS(=O)(=O)c1cc([N+](=O)[O-])c(Sc2ccccc2N)s1,7.39% (active)
3,Cc1ccc(-c2nc3ccccc3[nH]2)cc1N,10.4% (active)
4,CC(=O)N1CCN(c2ccccc2NC(=S)NC(=O)c2cc3ccccc3o2)CC1,1.71% (inactive)
5,O=C(NC(Cc1c[nH]c2ccccc12)C(=O)O)/C(=C/c1ccco1)NC(=O)c1ccccc1 (stereo not given),3.64% (inactive)
6,Cc1ccc(C(=O)O/N=C(\N)c2ccccn2)cc1Cl,4.81% (inactive)
7,COc1cc2ccccc2cc1C(=O)Nc1ccccc1C,9.11% (active)
8,Cc1c(C=O)c2ccccc2n1CC(=O)O,1.56% (inactive)
9,CC(C)c1ccc(C=NNc2ccc([N+](=O)[O-])cn2)cc1,12% (active)
10,OC(COc1ccc2ccccc2c1)CN1CCOCC1 (stereo not given),8.99% (active)
11,CCn1cc(CN2CCN(CC(C)(C)C)C(CCO)C2)c2ccccc21 (stereo not given),3.73% (inactive)
12,Cc1c(C(=O)Nc2ccccn2)oc2ccc(Br)cc12,15.4% (active)
13,O=C(Oc1ccc([N+](=O)[O-])cc1)c1ccc2ccccc2n1,4.02% (inactive)
14,Cc1ccccc1C(=O)N[C@H](C(=O)N1CCC[C@H]1C(=O)NCc1ccccc1)C(C)C,0.18% (inactive)
15,COc1ccc(-c2cn3ccc(C)cc3n2)cc1,9.09% (active)
16,COc1ccc(OCc2cc(C(=O)N3CCCC3)no2)c2ccccc12,8.88% (active)
17,Clc1ccc(-c2cc(-c3ccccn3)on2)c(Cl)c1,12.6% (active)
18,CCc1ccc(-c2cc(C(=O)NN3CCN(C)CC3)c3ccccc3n2)cc1,0.58% (inactive)
19,Cc1cccc(Nc2nc(-c3ccccc3)cs2)n1,16% (active)
20,Fc1ccc2nc(Nc3nc4c(s3)CCCC4)sc2c1,11.5% (active)
